SW480 rereplic: A quantitative high throughput screen for small molecules that induce DNA re-replication in SW480 colon adenocarcinoma cells; hit rate 1.8% among 340,000; SW480 DNA re-replication, Hoechst DNA content imaging, 48 h; AID 624297, 2012; Potency, µM (highest dose often 46.1 µM), actives largely listed as activators; note: nearly all actives have a fitted effect of over 55% in size
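Image-based DNA-content assay: after two days of treatment, nuclei were labelled with the DNA dye Hoechst and imaged, and hits were compounds raising the count of nuclei showing high fluorescence intensity.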
RORg inh: qHTS for inhibitors of ROR gamma transcriptional activity. hit rate 5.4% among 310,000. Potency, µM (series often up to 53.6 µM), most hits filed as inhibitors. Drosophila S2 Gal4-RORgamma UAS-luciferase reporter, 20 h. Nuclear receptor ROR-gamma (Mus musculus), P51450. AID 2551, 2010; note: nearly all actives have a fitted effect of over 60% in size
Target sequence (P51450 whole entry, looked up, the tested form may be a part): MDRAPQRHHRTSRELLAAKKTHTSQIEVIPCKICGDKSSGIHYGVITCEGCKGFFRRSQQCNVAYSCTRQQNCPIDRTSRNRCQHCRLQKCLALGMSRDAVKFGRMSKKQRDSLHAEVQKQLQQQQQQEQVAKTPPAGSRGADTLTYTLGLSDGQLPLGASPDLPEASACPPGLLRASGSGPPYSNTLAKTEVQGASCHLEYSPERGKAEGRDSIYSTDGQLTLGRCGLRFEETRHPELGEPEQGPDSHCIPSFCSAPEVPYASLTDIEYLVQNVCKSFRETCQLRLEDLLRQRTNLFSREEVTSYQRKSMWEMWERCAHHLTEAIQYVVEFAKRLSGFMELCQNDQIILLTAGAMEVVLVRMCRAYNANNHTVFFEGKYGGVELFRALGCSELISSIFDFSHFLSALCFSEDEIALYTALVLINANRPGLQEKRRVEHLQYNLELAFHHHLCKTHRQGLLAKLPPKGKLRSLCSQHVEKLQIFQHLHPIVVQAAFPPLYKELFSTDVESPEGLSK
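Drosophila S2 cells stably expressing Gal4-DBD/mouse RORγ fusion under metallothionein promoter plus UAS-luciferase; compound 1 h, then 700 uM CuSO4 induction for 20 h at ambient temperature; inhibition read as reduced luminescence.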
MCF10A rerep: A quantitative high throughput screen for small molecules that induce DNA re-replication in MCF 10a normal breast cells | MCF 10A DNA re-replication, Hoechst nuclear intensity, 48 h | Potency, µM (doses to about 46.1 µM), most hits filed as activators | hit rate 2.9% among 350,000; note: nearly all actives have a fitted effect of over 50% in size
Gal4-VP16 FLuc: VP16 counterscreen qHTS for inhibitors of ROR gamma transcriptional activity; Drosophila S2 Gal4-VP16 UAS-luciferase, luminescence, 20 h; Potency, µM (titrated, usually from 53.6 µM), actives largely listed as inhibitors; hit rate 3.5% among 310,000; AID 2546, 2010;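 note: Gal4-VP16 expression switched on by copper sulfate through the metallothionein promoter; nearly all actives have a fitted effect of over 50% in size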
ELG1 repair inh: qHTS screen for small molecules that inhibit ELG1-dependent DNA repair in human embryonic kidney (HEK293T) cells expressing luciferase-tagged ELG1. HEK293T ELG1-luciferase reporter, luminescence, 16 h; DNA damage induced by 5-fluorouridine. Potency, µM (top dose mostly 46.1 µM), most hits filed as inhibitors. hit rate 2.3% among 330,000. AID 504467, 2011; note: nearly all actives have a fitted effect of over 55% in size
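Quantitative HTS, concentration-response format. 2,000 cells/well co-treated with 5-fluorouridine and compound, 16 hr in 5% CO2 at 37 °C; ONE-Glo luminescence read after 30 min.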
Each line names hits and unclear results; the compound was inactive in the other large screens. Rows were chosen to be rich in hits. Some 10% of all compounds tested hit in one or more screens of this group. Calls come from the whole dose curve; as a rule, active = well fitted curve in the direction sought with a large enough effect; inconclusive = small, poorly fitted or top-dose-only effect, or another doubt; inactive = no such curve, though single readings can be large; an effect the other way counts as inactive or inconclusive.

O=C(CN1C(=O)c2cccnc2Oc2ccc(Cl)cc21)NCCCc1ccccc1	ELG1 repair inh 18.3µM
O=C(Nc1cccc(Br)c1)c1cc2ccccc2o1	ELG1 repair inh inconclusive
Nc1ccccc1Nc1ccccc1	SW480 rereplic inconclusive, RORg inh 12.6µM, MCF10A rerep inconclusive
COc1ccc(-c2cc(-c3n[nH]c(=S)n3-c3cc(OC)ccc3OC)[nH]n2)cc1	RORg inh inconclusive
COc1ccc(-c2nn(CCC#N)cc2C(=O)Nc2cccc(C(=O)O)c2)cc1[N+](=O)[O-]	none
Cc1cccc(NC(=O)COC(=O)c2cc3ccccc3oc2=O)c1	SW480 rereplic 21µM, MCF10A rerep 0.65µM
O=C(Nc1nc2c(s1)CCCC2)c1ccc2ncsc2c1	RORg inh 1.78µM, MCF10A rerep inconclusive, Gal4-VP16 FLuc inconclusive, ELG1 repair inh inconclusive
N#Cc1cc2c(=O)n3ccccc3nc2n(Cc2cccnc2)c1=O	SW480 rereplic 2.3µM, MCF10A rerep 12µM (no result: RORg inh, Gal4-VP16 FLuc, ELG1 repair inh)
CC1CC(C)(C)NC(=S)N1CCC(=O)N1CCc2ccccc21 (configuration not stated)	RORg inh 6.3µM, Gal4-VP16 FLuc inconclusive
O=C(CSc1ncc(-c2ccccc2)[nH]1)Nc1cccc(O)c1	ELG1 repair inh 16.4µM
Cc1ccc(Nc2nc(Nc3ccc(C)cc3)nc(SC3=NCCS3)n2)cc1	SW480 rereplic inconclusive, RORg inh 2.51µM, MCF10A rerep inconclusive, Gal4-VP16 FLuc 5.62µM, ELG1 repair inh inconclusive
Cc1nn(-c2ccccc2)c(N2CCCC2)c1/C=N/NC(=O)c1cccc(S(=O)(=O)Nc2ccc(Cl)cc2)c1	MCF10A rerep inconclusive, ELG1 repair inh inconclusive
O=c1[nH]cnc2sc3c(c12)CCCCC3	ELG1 repair inh inconclusive
COc1ccccc1NC(=O)C1=C(C)NC(SCC(=O)Nc2ccc(C(=O)O)cc2)=C(C#N)C1c1cccs1 (configuration not stated)	none
Cc1cccc(N2CCN(C(=O)c3cc(S(=O)(=O)N4CCOCC4)cn3C)CC2)c1C	MCF10A rerep inconclusive
CCOC(=O)N1CCN(C(=O)C(=O)Nc2sc3c(c2C(N)=O)CC(C)(C)OC3)CC1	none
N#Cc1c(-c2ccccc2)nc(SCC(=O)N2c3ccccc3Sc3ccccc32)[nH]c1=O	MCF10A rerep 20.6µM
O=S(=O)(CC(CN1CCCCC1)N1CCCCC1)c1ccccc1 (configuration not stated)	SW480 rereplic inconclusive, MCF10A rerep 6.5µM, ELG1 repair inh inconclusive
CCCCC(=O)NC(=S)Nc1cccc(C(=O)O)c1	ELG1 repair inh inconclusive
Cc1ncc(CO)c2c1Oc1nc(-c3ccccc3)nc(SCC(=O)Nc3cccc(O)c3)c1C2	SW480 rereplic inconclusive, MCF10A rerep 16.4µM, Gal4-VP16 FLuc inconclusive, ELG1 repair inh inconclusive
COc1cc(OC)c(OC)cc1/C=C1\CCC/C(=C\c2cc(OC)c(OC)cc2OC)C1=O	SW480 rereplic inconclusive, MCF10A rerep 16µM, ELG1 repair inh 15µM
Clc1cccc(Cl)c1C[n+]1ccc2ccccc2c1	ELG1 repair inh inconclusive
O=C(Cc1cc(=O)[nH][nH]1)N/N=C/c1c(Cl)cccc1Cl	MCF10A rerep inconclusive, Gal4-VP16 FLuc inconclusive
CSc1ccc(CN2CCC(n3nccc3NC(=O)C3CCOC3)CC2)cc1 (configuration not stated)	none
Cc1ccc(C(=O)N2CCCN(c3nc4cc5c(cc4cc3C#N)OCO5)CC2)cc1	SW480 rereplic 13µM, MCF10A rerep 8.2µM, ELG1 repair inh inconclusive
S=c1[nH]nc(-c2ccncc2)n1/N=C/c1ccccc1	SW480 rereplic inconclusive, RORg inh inconclusive, Gal4-VP16 FLuc inconclusive
CNC(=O)/C(C#N)=C/c1c(N(Cc2ccccc2)Cc2ccccc2)nc2ccccn2c1=O	ELG1 repair inh 18µM
CCCN1CCN(CCCNC(=O)Cn2nc(C)n3c(cc4cc(OC)ccc43)c2=O)CC1	none
CCOC(=O)CN1C(=O)N[C@@H](c2ccco2)C(C(C)=O)=C1C	none (no result: RORg inh, Gal4-VP16 FLuc, ELG1 repair inh)
COc1ccccc1NC(=S)N(Cc1cccnc1)Cc1ccccc1Cl	RORg inh inconclusive
CC1CCCCC1NC(=S)Nc1ccc(SC(F)F)cc1 (configuration not stated)	RORg inh 6.3µM, MCF10A rerep inconclusive, Gal4-VP16 FLuc 11µM, ELG1 repair inh inconclusive
Cc1cc(S(=O)(=O)NCc2ccccc2)ccc1OCC(=O)NCc1ccncc1	RORg inh inconclusive, Gal4-VP16 FLuc inconclusive, ELG1 repair inh inconclusive
CC1CCC(C(C)C)C(OC(=O)Cn2c(-c3ccc(F)cc3)[n+](C)c3ccccc32)C1 (configuration not stated)	SW480 rereplic 16µM, RORg inh inconclusive, MCF10A rerep inconclusive, Gal4-VP16 FLuc 7.1µM, ELG1 repair inh 16µM
COc1ccc(NC(=O)c2cccc(Oc3ccc([N+](=O)[O-])cc3Cl)c2)cc1	SW480 rereplic inconclusive, MCF10A rerep 6.5µM, Gal4-VP16 FLuc inconclusive
COc1ccc(C(=O)N(C)CC(=O)Nc2cccc(F)c2)cc1S(=O)(=O)NC1CCCC1	SW480 rereplic inconclusive (no result: RORg inh, Gal4-VP16 FLuc)
CSc1cccc(NC(=O)C2CCN(S(=O)(=O)c3ccc(F)cc3)CC2)c1	MCF10A rerep inconclusive (no result: ELG1 repair inh)
CN(Cc1ccccc1)C1(CNC(=O)CCC(F)(F)F)Cc2ccccc2C1	none
CCN(CC(=O)NC(C)(C)C)Cc1nc2c(Br)cc(Br)cc2c(=O)[nH]1	SW480 rereplic inconclusive, RORg inh 0.71µM, MCF10A rerep inconclusive, Gal4-VP16 FLuc 3.2µM
Cc1cc(C)nc(NC(=NCCc2c[nH]c3ccccc23)NC(=O)Nc2ccc(Cl)c(Cl)c2)n1	MCF10A rerep inconclusive, ELG1 repair inh inconclusive
N#CC1=C(N)Oc2cc(Nc3ccccc3)ccc2C1c1ccncc1 (configuration not stated)	SW480 rereplic 16.4µM, MCF10A rerep inconclusive
CC(C)CC(CO)N1CCN(C(=O)c2ccc(Cl)cc2)CCC1=O (configuration not stated)	none (no result: RORg inh, Gal4-VP16 FLuc, ELG1 repair inh)
COc1ccc(-c2csc3ncnc(N4CCN(S(=O)(=O)c5cccs5)CC4)c23)cc1	SW480 rereplic inconclusive, ELG1 repair inh inconclusive (no result: RORg inh, Gal4-VP16 FLuc)
Cc1cc(C(=O)N/N=C/c2ccc([N+](=O)[O-])cc2)c2ccccc2n1	SW480 rereplic 13µM, RORg inh inconclusive, MCF10A rerep inconclusive, ELG1 repair inh inconclusive
CCCCNC(=S)NNC(=O)c1cccnc1	RORg inh inconclusive, Gal4-VP16 FLuc 11µM
C(=N\Nc1nc(-c2ccccc2)cs1)/c1ccco1	RORg inh inconclusive, Gal4-VP16 FLuc inconclusive, ELG1 repair inh inconclusive (no result: SW480 rereplic)
Cc1cc(N/N=C/c2c(O)ccc3ccccc23)nc(-c2ccccc2O)n1	SW480 rereplic 13µM, RORg inh 7.1µM, MCF10A rerep 3.3µM, Gal4-VP16 FLuc 4µM, ELG1 repair inh 23µM
CN1CCc2c(sc(NC(=O)c3ccc(S(=O)(=O)N4CCCCCC4)cc3)c2C(N)=O)C1	RORg inh inconclusive, MCF10A rerep 16µM, Gal4-VP16 FLuc inconclusive
CC(=O)N1c2ccc(S(=O)(=O)NCC3CCC(C(=O)Nc4cc(C)ccn4)CC3)cc2CC1C (configuration not stated)	SW480 rereplic inconclusive, RORg inh inconclusive, Gal4-VP16 FLuc 7.1µM
Cc1ccc(N(Cc2cc(=O)[nH]c3ccccc23)C(=O)CCl)c(C)c1	SW480 rereplic 23µM, RORg inh inconclusive, MCF10A rerep inconclusive, ELG1 repair inh inconclusive
O=C(CN1CCN(S(=O)(=O)c2ccccc2)CC1)Nc1ccnn1C1CCCC1	none (no result: RORg inh, Gal4-VP16 FLuc)

Screening results as filed in PubChem BioAssay.
